The record followed here is PubChem BioAssay (NCI).

About 83,000 compounds went through this panel and 20% of them were active in at least one assay; those are over-represented in the sample as a whole.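 Plates (96-well) were seeded with cells, treated with compound at one concentration, and incubated for 48 hours before percent growth was determined.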 Unmarked numbers belong to inactive results. Calls of active or inactive are those of the source. How the source made its calls: active means growth percent below 10; inactive means the rest.

What all share (test): NCI-60 one-dose screen, 48 h (100 = growth as untreated, 0 = no growth, -100 = all killed)
Details in all cases: 10 µM unless noted

The test system of experiment [1] is HCT-15 colon.
For experiment [2], the system named is HT29 colon.
Experiment [3] concerns SNB-75 CNS.
Experiment [4] concerns SNB-19 CNS.
The test system of experiment [5] is U251 CNS.
For experiment [6], the system named is PC-3 prostate.
Experiment [7] relates to SK-MEL-5 melanoma.
In experiment [8] the test system is UACC-62 melanoma.
For experiment [9], the system named is SK-MEL-28 melanoma.
The test system of experiment [10] is SK-MEL-2 melanoma.
Experiment [11] concerns EKVX NSCLC.
The subject of experiment [12] is SN12C renal.
The subject of experiment [13] is UO-31 renal.
Experiment [14] concerns TK-10 renal.
Experiment [15] deals with ACHN renal.
Experiment [16] concerns CAKI-1 renal.
Experiment [17] concerns A498 renal.
Experiment [18] has as its system CCRF-CEM leukemia.
Experiment [19] has as its system MOLT-4 leukemia.
Experiment [20] concerns LOX IMVI melanoma.

Take `NCCNc1ccc([N+](=O)[O-])cc1`: the growth in [1] was 108%; in [2], 101%; in experiment [3], 96.2%; in [4], 101%; in experiment [5], 102%; in [6] it was 105%. For the same molecule, the growth in [7] is 118%; in experiment [8] it was 106%; in experiment [9], 108%; in experiment [10] it was 97.2%; in experiment [11] it was 137%; in experiment [12], 103%. Also, the growth is 87.1% in experiment [13]; 96.2% in experiment [14]; 108% in experiment [15]; 113% in [16]; 106% in experiment [17]; 94.5% in experiment [18]. The growth in [19] was 96.2%.

For the molecule `CN1CC(c2ccccc2)C(C(=O)c2ccc(Br)cc2)C12C(=O)Nc1ccccc12` (stereo unspecified), the growth is 95.7% in [1]; 87.2% in [2]; 96.1% in [3]; 89.9% in experiment [4]; 94.1% in experiment [5]; 70.7% in [6]. Further, the growth is 78.4% in experiment [8]; 97.3% in experiment [20]; 114% in experiment [9]; 99.2% in experiment [10]; 91.8% in experiment [11]; 94.5% in experiment [12]. The growth in experiment [13] is 65.9%; in experiment [14], 109%; in [15], 100%; in experiment [16], 63.2%; in [17], 105%; in experiment [18], 102%. Moreover, in experiment [19], the growth was 92.1%.

As for `O=C1/C(=C/c2ccc(-c3ccc(Cl)cc3)o2)SC(=S)N1CCc1ccc(O)cc1`, the growth in experiment [1] is 67.5%; in experiment [2], 25.2%; in [3] it was 25.8%; in experiment [4] it was 87.2%; in experiment [5], 22.2%; in experiment [6], 53.2%. The growth in experiment [8] is 50.5%; in experiment [20], 75.1%; in experiment [9], 93.6%; in [10], 58.5%; in experiment [11] it was 80.5%; in experiment [12] it was 63%. Besides, the growth in experiment [13] was 28.5%; in experiment [14], 51.1%; in experiment [15], 65.3%; in experiment [16], 20.4%; in [17], 58.9%; in experiment [18], 13.5%. Moreover, in [19], the growth was 15.3%.

As for `COc1cc2cc(Oc3ccc(NC(=O)Nc4ccc(Cl)c(Cl)c4)cc3)c(C)nc2cc1OCCN1CCCCC1`, the growth was 71.6% in experiment [1]; 19.9% in experiment [2]; 96.8% in [3]; 99.3% in experiment [4]; 53.2% in [5]; -30.2% (active) in experiment [6]. The growth in [7] was 89%; in experiment [8], 106%; in experiment [9] it was 98.2%; in experiment [10], 124%; in experiment [11], 99.8%; in experiment [12] it was 101%. In addition, the growth in [13] was 88.2%; in experiment [14] it was 133%; in experiment [15] it was 106%; in experiment [16] it was 78%; in experiment [17] it was 86.8%; in [18], 9.57% (active). The growth in [19] is 64.6%.

For the molecule `COc1ccc(-c2cc(-c3ccc(Cl)cc3)c(C#N)c(=O)n2CCCCC(=O)NO)cc1`, the growth in experiment [1] is 20.9%; in [2] it was 83.9%; in experiment [3], 76.7%; in [4], 78%; in experiment [5] it was 69.7%; in experiment [6] it was 70.6%. In addition, the growth in experiment [8] is 87.1%; in experiment [20] it was -14.3% (active); in experiment [9], 79.3%; in [10] it was 88%; in experiment [11], 71.9%; in experiment [12] it was 68.7%. Also, the growth in experiment [13] is -16.4% (active); in experiment [14] it was 70.4%; in experiment [15], 34.6%; in experiment [16], -13.2% (active); in [17], 95.4%; in experiment [18] it was 63.9%. The growth in experiment [19] is 80.6%.

Consider `CO[C@H]1/C=C/O[C@@]2(C)Oc3c(C)c(O)c4c(O)c(c5c(nc6cc(C)ccn65)c4c3C2=O)NC(=O)/C(C)=C\C=C\[C@H](C)[C@H](O)[C@@H](C)C(O)[C@@H](C)[C@H](OC(C)=O)[C@@H]1C` (stereo partly specified), for which the growth in experiment [1] is 103%; in [2], 96.7%; in experiment [3], 86.4%; in [4] it was 99.9%; in experiment [5] it was 98.2%; in experiment [6], 90.4%. Also, the growth was 103% in experiment [7]; 98% in experiment [8]; 104% in [9]; 93.1% in [10]; 101% in [11]; 98.6% in [12]. Also, the growth in [13] was 76.3%; in experiment [14] it was 102%; in experiment [15] it was 99.5%; in experiment [16], 94.6%; in experiment [17], 134%; in experiment [18], 101%. For the same molecule, the growth in experiment [19] is 89.8%.

Consider `O=C(CSc1nnc(-c2cc(-c3ccc(Cl)cc3)nc3ccccc23)n1-c1ccccc1)Nc1ccc(Cl)cc1`, for which the growth in [1] is 97%; in [2], 104%; in [3] it was 94.2%; in [4] it was 94.5%; in [5] it was 98.7%; in experiment [6], 80.3%. Moreover, the growth in experiment [8] was 87.1%; in experiment [20], 95.8%; in experiment [9], 103%; in [10] it was 105%; in experiment [11], 94.8%; in experiment [12], 90.5%. Further, the growth in experiment [13] is 77.6%; in [14], 132%; in experiment [15], 106%; in experiment [16] it was 89.5%; in experiment [17] it was 88.2%; in experiment [18], 98.5%. The growth in experiment [19] was 84.1%.

As for `O=C1OCC2=C1C(c1cccc(F)c1)c1cc3c(cc1N2CCO)CCC3` (stereo unspecified), the growth was 7.86% (active) in [1]; 5% (active) in experiment [2]; 29.6% in experiment [3]; 23.9% in experiment [4]; 14.3% in [5]; 24.2% in experiment [6]. Also, the growth in [7] is -1.4% (active); in [8], 42%; in experiment [9], 54.7%; in experiment [10], 27%; in experiment [11], 40.9%; in experiment [12], 26.7%. Also, the growth in [13] is 37.8%; in experiment [14], 57.5%; in experiment [15], 22.8%; in experiment [16], 32.5%; in [17], 5.8% (active); in experiment [18], 5.27% (active). In addition, the growth in experiment [19] is 11.4%.

On to `COC(=O)CCc1c(/C=C2\N=C(c3ccc[nH]3)C=C2OC)[nH]c(C)c1C(=O)OCc1ccccc1`, for which the growth was -1.22% (active) in [1]; 9.15% (active) in experiment [2]; -17.6% (active) in [3]; 39.3% in [4]; 3.55% (active) in [5]; 6.14% (active) in experiment [6]. For the same molecule, the growth in experiment [7] is -52.4% (active); in [8], -29.2% (active); in experiment [9], 16.8%; in [10] it was -27.8% (active); in experiment [11], 27.4%; in experiment [12] it was 15.8%. Besides, the growth in experiment [13] was -67.2% (active); in experiment [14], 18.4%; in experiment [15], 4.36% (active); in experiment [16], -3.87% (active); in [17] it was 15.1%; in [18], 1.47% (active). For the same molecule, the growth in experiment [19] was 16.9%.

In the case of `C#CCOc1cccc(-c2ncnc3cc(NC(=O)CCl)ccc23)c1`, the growth in experiment [1] is -32.9% (active); in [2], -70.7% (active); in experiment [3] it was 18%; in [4] it was 7.8% (active); in experiment [5], -93.7% (active); in [6], -15.9% (active). Besides, the growth in experiment [7] was -86% (active); in experiment [8], -41.7% (active); in [9], 20.2%; in experiment [10], -4.29% (active); in experiment [11] it was 11%; in experiment [12], -65.8% (active). Moreover, the growth was -93.7% (active) in experiment [13]; 11.8% in experiment [14]; -99.6% (active) in [15]; -94.4% (active) in experiment [16]; 59.4% in [17]; -15.6% (active) in experiment [18]. In experiment [19], the growth is -6.64% (active).

As for `COc1ccc(S(=O)(=O)Oc2ccc(-c3sc4cc(OS(=O)(=O)c5ccc(OC)cc5)ccc4c3C(=O)c3ccc(OCCN4CCCCC4)cc3)cc2)cc1`, the growth in [1] was 101%; in [2], 92%; in experiment [3], 70.9%; in experiment [4] it was 103%; in [5], 99.7%; in experiment [6], 106%. Further, the growth in experiment [7] is 101%; in experiment [8] it was 101%; in experiment [9], 103%; in experiment [10], 119%; in experiment [11] it was 97%; in [12], 99.9%. The growth in experiment [13] was 80.7%; in experiment [14], 95%; in experiment [15], 101%; in experiment [16], 94.1%; in [17], 105%; in [18] it was 97.7%. Also, the growth in experiment [19] was 89.3%.

Regarding `COC(=O)c1cc(-c2ccc(OC)c(OC)c2)[nH]c1N/N=C/c1c(Cl)cccc1Cl`, the growth in [1] was 28.4%; in [2] it was 13.7%; in experiment [3] it was 4.55% (active); in experiment [4], 36.1%; in experiment [5] it was 30.2%; in [6], 26.3%. Also, the growth in experiment [8] was 38.2%; in experiment [20], 39.3%; in experiment [9] it was 56.4%; in experiment [10], 53.6%; in [11] it was 39.9%; in experiment [12], 59.1%. The growth in [13] was 52.4%; in experiment [14] it was 57.2%; in experiment [15], 54.4%; in experiment [16], 6.72% (active); in experiment [17], 27.6%; in [18], 19.7%. For the same molecule, in experiment [19], the growth was 39.4%.

`CN(C)c1ccc(/C=C/C2=[N+](C)c3ccccc3C2(C)C)cc1`: the growth in experiment [1] is 39.5%; in experiment [2], 12.5%; in experiment [3] it was 36.3%; in [4] it was 13.2%; in experiment [5], 19.2%; in experiment [6] it was 4.64% (active). Further, the growth in experiment [8] is 9.39% (active); in experiment [20], 15.2%; in experiment [9], 35.4%; in experiment [10], 16.4%; in experiment [11] it was 22.6%; in experiment [12], -9.66% (active). The growth in [13] is 19.4%; in experiment [14] it was 30.4%; in experiment [15], 14%; in experiment [16], 29.3%; in experiment [17], 66.6%; in experiment [18], 11.9%. For the same molecule, the growth in experiment [19] was -6.54% (active).

For the molecule `N#CSCc1cc(Cl)c(CSC#N)cc1Cl`, the growth in experiment [1] is 31.9%; in experiment [2] it was 40.6%; in [3], 47.9%; in [4], 89%; in experiment [6], 75.8%; in experiment [7], 48.5%. Also, the growth in [8] was 71.1%; in [20], 30.5%; in experiment [9], 87.9%; in experiment [10], 96.5%; in experiment [11], 104%; in experiment [12] it was 41.5%. In addition, the growth in experiment [13] was 41.9%; in [14] it was 94%; in experiment [15] it was 45.3%; in experiment [16], 38.3%; in [17] it was 104%; in [18] it was 2.13% (active). Also, in experiment [19], the growth was 17.7%.
